In PubChem BioAssay (NCATS):
The list shows a part of the results. Results filed as inconclusive are left out. Calls of active or inactive are those of the source. Calls follow the shape of the dose curve; as a rule, active = well fitted inhibition curve with a large enough effect; inconclusive = small, poorly fitted or top-dose-only effect; inactive = flat fitted curve, though single readings scatter.

target: Bifunctional 3'-5' exonuclease/ATP-dependent helicase WRN (Homo sapiens) (UniProt Q14191); experiment: qHTS for Inhibitors of WRN Helicase: Confirmatory Assay for Cherry-picked Compounds. (AID 720497); conditions: WRN helicase DNA unwinding, fluorescence kinetic; series mostly up to 57.1 µM; also: nearly all actives have a fitted effect of over 65% in size
Description: Inhibition of DNA repair is proposed as a strategy for combating cancer. Synthetic lethality is an approach that exploits preexisting DNA repair deficiencies in certain tumors to develop inhibitors of DNA repair pathways that compensate for the tumor-associated DNA repair deficiency. Because helicases play critical roles in the DNA damage response and in DNA repair, particularly in actively dividing and replicating cells, characterization of synthetic lethal relationships of DNA helicases may be of value in developing improved anticancer treatment strategies; moreover, small molecules that specifically target a given DNA helicase may be useful for understanding its role in cellular nucleic acid metabolism. The goal of this project is to identify small molecule, non-covalent chemical inhibitors of the Werner syndrome (WS) helicase (WRN), which plays an important role in cell proliferation, the replication stress response, and DNA repair. […] The WRN gene product that is defective in the chromosomal instability disorder has DNA helicase and exonuclease activities and interacts with a number of nuclear proteins to maintain genomic stability. A 1536-well format, fluorescence based, high-throughput screen (AID 651768) has been developed in collaboration with the Brosh Laboratory at the National Institute of Aging (NIA) to screen for inhibitors of the WRN. This is a confirmatory screen to confirm the activity of the selected compounds from the WRN helicase primary assay. Inhibition is the desired outcome for this assay. NIH Chemical Genomics Center [NCGC] NIH Molecular Libraries Probe Centers Network [MLPCN] MLPCN Grant: MH096530 Assay Submitter (PI): Robert Brosh, National Institute of Aging
Three microliter of reagents (buffer in columns 3 and 4 as negative controls; WRN at 20 nM final concentration in columns 1 and 2 as positive controls; columns 5-48 as test reactions) were dispensed into a 1536-well Greiner black plate via a solenoid-valve based nanoliter dispenser. Compounds (23 nL each in columns 5-48) and control (23 nL each in column 2 as dose-response) were transferred to the assay plate via a Kalypsys pintool equipped with a 1536-pin array. Plates were incubated for 15 min at room temperature, followed by a 1 uL addition of substrate (100 nM forked duplex oligonucleotide and 2 mM ATP final concentrations) to start reaction. The plates were transferred into a ViewLux CCD imager where the reaction was measured in a kinetic mode using the standard red fluorescence optics (excitation filter 525 nm, emission filter 598 nm). Maximum inhibition response was normalized to the positive control signal while no inhibition response was normalized to the buffer only wells.
Potency is read from the fitted curve at half-maximal effect.

Bifunctional 3'-5' exonuclease/ATP-dependent helicase WRN (Homo sapiens), sequence (Q14191 whole entry, looked up): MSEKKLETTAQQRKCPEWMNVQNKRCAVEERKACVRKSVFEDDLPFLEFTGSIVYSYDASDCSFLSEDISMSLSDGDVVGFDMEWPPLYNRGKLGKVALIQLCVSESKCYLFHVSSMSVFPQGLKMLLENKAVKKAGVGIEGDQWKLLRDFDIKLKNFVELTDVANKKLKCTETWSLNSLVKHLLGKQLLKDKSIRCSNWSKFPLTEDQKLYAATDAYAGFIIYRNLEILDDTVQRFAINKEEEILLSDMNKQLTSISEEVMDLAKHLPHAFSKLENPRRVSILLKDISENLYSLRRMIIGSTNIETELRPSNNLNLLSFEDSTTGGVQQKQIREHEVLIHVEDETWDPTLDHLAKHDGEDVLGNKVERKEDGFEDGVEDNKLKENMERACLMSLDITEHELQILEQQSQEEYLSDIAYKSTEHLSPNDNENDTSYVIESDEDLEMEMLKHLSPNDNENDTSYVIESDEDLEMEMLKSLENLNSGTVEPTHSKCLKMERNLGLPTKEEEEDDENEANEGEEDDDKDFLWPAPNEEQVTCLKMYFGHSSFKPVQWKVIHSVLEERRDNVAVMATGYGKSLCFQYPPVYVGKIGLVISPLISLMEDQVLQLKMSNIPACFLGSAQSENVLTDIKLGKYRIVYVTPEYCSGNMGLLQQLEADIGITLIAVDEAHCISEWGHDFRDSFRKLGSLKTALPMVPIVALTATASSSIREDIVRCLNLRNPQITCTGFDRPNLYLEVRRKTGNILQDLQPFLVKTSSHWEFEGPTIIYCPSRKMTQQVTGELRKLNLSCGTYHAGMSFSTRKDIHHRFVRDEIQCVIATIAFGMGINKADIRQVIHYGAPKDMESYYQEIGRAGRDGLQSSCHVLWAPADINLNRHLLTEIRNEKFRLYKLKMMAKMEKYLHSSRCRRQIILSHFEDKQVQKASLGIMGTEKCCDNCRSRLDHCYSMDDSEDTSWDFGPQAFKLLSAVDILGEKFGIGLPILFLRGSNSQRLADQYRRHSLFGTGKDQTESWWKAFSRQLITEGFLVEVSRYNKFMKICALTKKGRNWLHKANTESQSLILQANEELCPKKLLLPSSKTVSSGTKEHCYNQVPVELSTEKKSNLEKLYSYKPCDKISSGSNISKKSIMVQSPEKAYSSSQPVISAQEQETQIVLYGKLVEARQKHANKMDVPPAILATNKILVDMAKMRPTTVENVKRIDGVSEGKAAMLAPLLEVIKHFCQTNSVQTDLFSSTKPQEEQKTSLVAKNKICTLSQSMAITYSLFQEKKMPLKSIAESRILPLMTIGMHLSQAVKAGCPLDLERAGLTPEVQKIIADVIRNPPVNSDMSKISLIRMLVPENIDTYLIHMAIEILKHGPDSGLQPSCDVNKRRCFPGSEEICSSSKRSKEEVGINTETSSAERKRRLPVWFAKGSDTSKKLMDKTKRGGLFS

Question: For `COc1cccc2c1C(=O)c1c(O)c3c(c(O)c1C2=O)CC(O)(C(C)=NNC(=O)c1ccc(Cl)c(Cl)c1)CC3OC1CC(N)C(O)C(C)O1` (configuration not stated), which Potency is on record?
Answer: 1.92 µM (active)

Question: How did the Potency turn out when `CN1CCN(S(=O)(=O)c2cccc(C(=O)Nc3sccc3C#N)c2)CC1` was run?
Answer: 24.1 µM (active)

Question: With `CSc1nnc(SCc2nc3sc(C(=O)O)c(C)c3c(=O)[nH]2)s1` as the molecule, how does the Potency read?
Answer: 13.6 µM (active)

Question: For `CC(=O)N(C1=C(Cl)C(=O)c2ccccc2C1=O)c1ccc(C(=O)O)cc1`, which Potency is on record?
Answer: inactive

Question: For `COc1ccc(Cl)cc1NC(=O)CCS(=O)(=O)c1ccc(Br)cc1`, which Potency is on record?
Answer: 21.5 µM (active)

Question: How did the Potency turn out when `N#C/C(=C\C1=C(N2CCOCC2)C(=C\c2ccccc2)/CC1)C(=O)Nc1ccccc1F` was run?
Answer: 38.3 µM (active)

Question: With `Cc1ccc(-c2nc(SCc3ccc(Br)cc3)n3[nH]c(=O)cc3n2)cc1` as the molecule, how does the Potency read?
Answer: 13.6 µM (active)

Question: For `COC(=O)/C=C\C(=O)Nc1cccc([N+](=O)[O-])c1`, which Potency is on record?
Answer: inactive

Question: `CCN(CC)CCOc1ccc2c(c1)C(=NNC(=O)c1ccccn1)c1cc(OCCN(CC)CC)ccc1-2` was tested. Which Potency did it give?
Answer: 13.6 µM (active)

Question: How did the Potency turn out when `Cc1c(CC(=O)N2CCN(C(=O)C3COc4ccccc4O3)CC2)c(=O)oc2c(O)c(O)ccc12` (configuration not stated) was run?
Answer: 2.41 µM (active)

Question: For `CN(C)c1nc(Nc2ccc(Cl)c(Cl)c2)nc(N(C)C)n1`, which Potency is on record?
Answer: inactive

Question: How did the Potency turn out when `CCc1ccc2nc3sc(C(=O)Nc4nnc(CC)s4)c(N)c3cc2c1` was run?
Answer: 13.6 µM (active)
